DT40 TDP1 CPT – growth inhibition of DT40 Tdp1-/-;hTDP1 cells with camptothecin (screen for TDP1 inhibitors); chicken DT40 Tdp1-/-;hTDP1 cells + 20 nM CPT, ATP luminescence, 48 h; Potency, µM (top dose mostly 46.2 µM), inactives show at the top dose activity change, negative = growth inhibition, most hits filed as inhibitors; actives 12% (n = 420,000); note: potency is the fitted concentration of half-maximal effect; nearly all actives have a fitted effect of over 55% in size
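Cell growth measured by CellTiter-Glo luminescence after a minimum 48 h, 37 C compound exposure with 20 nM CPT in Tdp1-knockout DT40 cells stably expressing hTDP1, seeded 400/well; qHTS titration format.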
IL-1B inflam inh – inflammasome signaling inhibition, IL-1 beta readout; activity change, % at 57.5 µM; AID 743279; actives 4.7% (n = 360,000); THP-1 LPS/ATP IL-1B secretion, AlphaLISA, 16 h; active compounds read low; in the data active = activity change below about -50%; inconclusive = mostly about -30% to -49%
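Secreted IL-1B measured by AlphaLISA bead assay after 16 h compound exposure of THP-1 cells; compounds (final up to 57.5 uM) added 1 h before LPS (250 ng/mL) and ATP (1.25 mM) stimulation; lower signal means less secretion.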
ELG1 DNA repair – ELG1-dependent DNA repair inhibition | HEK293T ELG1-luciferase reporter, luminescence, 16 h; DNA damage induced by 5-fluorouridine | Potency, µM (series often up to 46.1 µM), without a hit: at the highest dose activity change, negative = inhibition, actives largely listed as inhibitors | actives 2.3% (n = 330,000); note: potency is the fitted concentration of half-maximal effect; nearly all actives have a fitted effect of over 55% in size
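Reporter activity after DNA damage by 5-fluorouridine is monitored. Compound-treated cells incubate 16 hr at 37 °C, then ONE-Glo is added for 30 min before luminescence reading.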
DT40 TDP1 no CPT – qHTS for Inhibitors of human tyrosyl-DNA phosphodiesterase 1 (TDP1): qHTS in cells in absence of CPT | Potency, µM (series often up to 46.2 µM), for inactives: at the top dose activity change, negative = growth inhibition, usual class: inhibitors | DT40 Tdp1-/- hTDP1 cells, no CPT, ATP luminescence, 48 h | actives 15% (n = 420,000); note: potency is the fitted concentration of half-maximal effect; nearly all actives have a fitted effect of over 55% in size
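Compound effects on proliferation are scored in DT40 Tdp1-/-;hTDP1 cells in the absence of CPT. ATP levels (CellTiter-Glo luminescence) are recorded after a ≥48 hr, 37 °C incubation.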
HT1080-NT tox – kills 2HG-producing HT-1080-NT fibrosarcoma cells | HT-1080-NT fibrosarcoma viability, CellTiter-Glo ATP luminescence, 48 h | Potency, µM (highest dose often 46.1 µM), for the others: at the highest dose activity, negative = less viability, hits mostly cytotoxic | actives 1.6% (n = 360,000);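 note: NT is the 2HG producing partner of a matched IDH1 knockdown line; potency is the fitted concentration of half-maximal effect; 0% = DMSO-treated cells and -100% = media-only wells without cells; nearly all actives have a fitted effect of over 55% in size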
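Toxicity toward the 2HG-producing NT line was scored as %Activity, normalised to DMSO and no-cell wells, from CellTiter-Glo luminescence after 48 hours' treatment.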
HT1080 IDH1KD tx – HT-1080 IDH1 knockdown cell toxicity (counter line) | HT-1080 IDH1 knockdown viability, ATP luminescence, 48 h | actives 2% (n = 360,000) | AID 686971 | Potency, µM (highest dose often 46.1 µM), without a hit: at the highest dose activity, negative = toxicity, most hits filed as cytotoxic;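 note: potency is the fitted concentration of half-maximal effect; 0% = DMSO wells and -100% = cell-free medium wells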
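In this qHTS, HT-1080 cells depleted of IDH1 are exposed for 48 h at 37 °C to compound titrations. Toxicity is scored from CellTiter-Glo luminescence, with DMSO as full viability and medium alone as none.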
Numbers without * were called inactive; u = inconclusive; x = not tested or not shown; [ ] = dose if it differs, or a comment. Compounds with a hit are over-represented: about 19% of the library has one in this group of screens. Unless noted, calls come from the whole dose curve; as a rule, active = well fitted curve in the direction sought with a large enough effect; inconclusive = small, poorly fitted or top-dose-only effect, or another doubt; inactive = no such curve, though single readings can be large; an effect the other way counts as inactive or inconclusive. Unless noted, % is set by controls: 0 for no effect and ±100 for the full control effect.

SMILES | DT40 TDP1 CPT | IL-1B inflam inh | ELG1 DNA repair | DT40 TDP1 no CPT | HT1080-NT tox | HT1080 IDH1KD tx
C/C(=N\Nc1ccc([N+](=O)[O-])cc1)c1ccc(O)cc1 | u | -61* | u | u | u | u
COc1cccc(/C=N/NC(=O)N/N=C/c2cccc(OC)c2O)c1O | u | -97* | u | 3.7µM* | -21% | -19%
CC(C)CN(C(=O)CCCSc1nc2ccccc2[nH]1)c1c(N)n(Cc2ccccc2)c(=O)[nH]c1=O | 6% | -102* | 3% | -2% | -4% | -7%
CCOc1ccc(CCNC(=O)c2ccc3ccccc3n2)cc1OCC | 18µM* | 11 | 10% | 8.2µM* | -26% | -7%
CCCCNc1c(-c2ccc(-c3ccc(C(C)=O)cc3)c(OC)c2)nc2cnccn12 | 10µM* | 0 | 9.2µM* | u | u | u
CCOc1ccc(-c2c(=O)n(OCc3ccc([N+](=O)[O-])cc3)c3ccccc3[n+]2[O-])cc1 | x | x | 11% | x | x | x
CCCC(NC(=O)CCc1c(C)c2cc3c4c(oc3c(C)c2oc1=O)CCCC4)C(=O)O (centres undefined) | 12µM* | 21 | 14% | -10% | -28% | -13%
O=C1C=C(Nc2ccc(O)cc2)CC(c2ccco2)C1 (centres undefined) | 21µM* | 12 | 13% | 23µM* | u | u
COc1ccc(NS(=O)(=O)c2ccc3c(c2)[C@H]2C=CC[C@H]2[C@@H](c2ccc(C(=O)O)cc2)N3)cc1 | u | 3 | u | u | 0% | 0%
Cc1cc2occ(CC(=O)N(C)CC(=O)Nc3ccccc3C(F)(F)F)c2cc1C | u | -23 | -19% | -16% | 2% | 5%
Cc1ccc(C)c(N(CC(=O)NC2CCCC2)S(=O)(=O)c2ccccc2)c1 | 12µM* | u | u | 8.2µM* | -24% | -22%
COc1ccccc1N1CCN(C(=O)c2ccc3nc[nH]c3c2)CC1 | 13% | 12 | -4% | 1% | 15% | 4%
Cc1nn(CCCC(=O)NCc2ccco2)c(=O)c2nn(-c3ccccc3)c(C)c12 | 1% | -8 | -1% | -9% | -4% | 6%
COc1cc(OC)cc(-n2nc(C(=O)N3CC(C)CC(C)C3)c3ccccc3c2=O)c1 (centres undefined) | -26% | -5 | 21µM* | u | 1%[9.24 µM] | -2%
CC(C(=O)NCc1ccccc1)n1c(-c2ccc3c(c2)CCO3)nc2ccccc21 (centres undefined) | u | 3 | x | u | -15% | -17%
CC1CCc2[nH]c3ccc(C(=O)NCCCOC(C)C)cc3c2C1 (centres undefined) | u | u | 6% | u | 3% | -2%
CCCCNC(=O)c1nc(C2CCN(S(=O)(=O)c3ccc(OC(F)(F)F)cc3)CC2)oc1-c1ccccc1 | 7.3µM* | -8 | x | 6.5µM* | -11% | -15%
COc1cc(/C=C2\SC(=O)N(CC(=O)Nc3cccc(C)c3)C2=O)cc([N+](=O)[O-])c1O | u | -26 | 11% | u | u | u
CCOc1cccc(-c2nn(-c3ccccc3)cc2/C=C(/C#N)C(=O)NCCCn2ccnc2)c1 | u | -99* | u | u | 26µM* | u
CCn1c(CN2CCN(c3cccc(Cl)c3)CC2)nc2c1c(=O)[nH]c(=O)n2C | u | x | x | 18µM* | x | x
COc1ccc(Cl)cc1Nc1nc(C)nc2c1nnn2Cc1ccccc1 | -12% | 36 | -6% | u | 15% | 18%
O=C(NN1CCOCC1)c1cc(S(=O)(=O)Nc2cccc(C(F)(F)F)c2)ccc1Cl | 5% | 38 | -12% | 9% | 5% | 9%
Cc1ccc([C@H]2C[C@H](n3cc(C4CC4)nn3)[C@@H](O)CN2CC2CCCCC2)cc1 | u | -13 | x | 18µM* | u | u
COc1cccc(-c2cn3c(n2)sc2cc(C(=O)NCCCc4ccccc4)ccc23)c1 | 6.5µM* | x | x | 4.6µM* | x | x
c1ccc(N2CCOCCOCCOCCOCCOCC2)cc1 | -2% | 7 | 0% | -16% | 1% | 9%
SMILES | DT40 TDP1 CPT | IL-1B inflam inh | ELG1 DNA repair | DT40 TDP1 no CPT | HT1080-NT tox | HT1080 IDH1KD tx
COc1ccccc1-c1nnc(NC(=O)c2ccc(S(=O)(=O)N(C)CC3CCCO3)cc2)o1 (centres undefined) | u | 16 | -2% | u | -18% | u
Cc1cccc(NNC(=S)Nc2ccccc2)c1 | 4.1µM* | -30 | x | 2.6µM* | -16% | -20%
Cc1ccc(N(C(=O)c2nsc(Cl)c2Cl)C(C(=O)NC2CCCC2)c2ccc(O)cc2)cc1C (centres undefined) | u | -65* | -14% | u | u | -29%
CC(C)CC1NC(=O)c2cccnc2-n2c1nc1ccccc1c2=O (centres undefined) | 13% | 4 | x | -24% | -4% | 2%
CCOC(=O)C1=CC[C@H]2c3c(c4ccc(OC)cc4n3C)C(=O)C1N2S(=O)(=O)c1ccc(C)cc1 | 5.8µM* | 65 | -11% | 4.6µM* | 18µM* | u
Cc1coc2c(C)c3oc(=O)c(CC(=O)N[C@@H](CC(C)C)C(=O)O)c(C)c3cc12 | 7% | 0 | 11% | 3% | -3% | 1%
COc1cc(/C=N/NC(=O)C(=O)N2CCCCCC2)ccc1O | 0% | 8 | 0% | 8% | 8% | 2%
COc1cccc(N2CCN(c3ccc4nnc(CCC(=O)Nc5cccc(C(C)=O)c5)n4n3)CC2)c1 | 16µM* | 24 | 17% | u | 14% | 6%
CCOC(=O)N1CCN(C(=O)C(CC(C)C)NS(=O)(=O)c2ccc(C)cc2)CC1 (centres undefined) | u | 26 | 10% | -8% | -2% | 1%
C=CCNC(=O)c1cnn2c1NC(=C)C=C2C | 10% | x | x | 1% | x | x
CCCCOc1ccc(C(C)NC(=O)c2cccc(Nc3nc4ccccc4n4nnnc34)c2)cc1 (centres undefined) | 5.2µM* | x | x | 5.8µM* | x | x

From PubChem BioAssay
